# In the supplement of paper PMC10849652:
# About 7,900 targets were measured; listed, in parts, are those with a hit and a random draw of the rest. About 0.6% of all pairs of compound and target were hits. A number with no mark means an inactive call.
# Assays:
# Assay in all cases: log2 fold change, soluble protein after heating vs DMSO (PISA); higher = thermal stabilisation; K562 cells, 10 uM, 30 min; active = over 0.2 and 3.5 SD of the protein, either way, in both replicates (recomputed)
# [1] = compound: CC[C@@H]1C(=O)N(C)c2cnc(Nc3ccc(C(=O)NC4CCN(C)CC4)cc3OC)nc2N1C1CCCC1
# Summary of the method: (§1)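 Soluble protein was defined as the supernatant after 21,000xg for 90 min. It came from K562 cells at 2×10^6 cells/mL given 10 μM compound for 30 min, heated in aliquots for 3 min across 48°C-58°C, pooled, and extracted in PBS with 0.5% NP-40 at 4°C, and was quantified by TMTpro 16plex LC-MS/MS with equalised channel sums. Thermal stability against control samples, from duplicates, is reported as log2 fold change.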
# volasertib = compound: CC[C@@H]1C(=O)N(C)c2cnc(Nc3ccc(C(=O)N[C@H]4CC[C@H](N5CCN(CC6CC6)CC5)CC4)cc3OC)nc2N1C(C)C [volasertib]
# Summary of the method: as §1
# [2] = compound: CC[C@H](C)N1C=C(C2=C(C=C(C=C21)C3=CN=C(C=C3)N4CCNCC4)C(=O)NCC5=C(C=C(NC5=O)C)C)C
# Summary of the method: as §1
# epoxomicin = compound: CC[C@H](C)[C@@H](C(=O)N[C@@H]([C@@H](C)O)C(=O)N[C@@H](CC(C)C)C(=O)[C@]1(CO1)C)NC(=O)[C@H]([C@@H](C)CC)N(C)C(=O)C [epoxomicin]
# Summary of the method: as §1
# [3] = compound: CCn1c(C(=O)N(C2CC2)C2CC2)cc2c3c(ncn3C)c(Nc3cc(C)n(C)n3)nc21
# Summary of the method: as §1
# [4] = compound: CCn1cc(-c2ccnc3[nH]c(-c4cccc(CN(C)C)c4)cc23)c(-c2ccc(NC(=O)N(C)C)cc2)n1
# Summary of the method: as §1
# [5] = compound: CN(C)CC(=O)Nc1ccc2[nH]c(=O)c3ccccc3c2c1
# Summary of the method: as §1
# rosiglitazone = compound: CN(CCOC1=CC=C(C=C1)C[C@H]2C(=O)NC(=O)S2)C3=CC=CC=N3 (racemic) [rosiglitazone]
# Summary of the method: as §1
# [6] = compound: CN1C2=C(C3=C1C(=O)N(N=C3)CC4=CC(=CC=C4)N)SC(=C2)S(=O)C
# Summary of the method: as §1
# [7] = compound: CN1CCC(CNc2ccc3ncc(-c4cccc(OC(F)(F)F)c4)n3n2)CC1
# Summary of the method: as §1
# saracatinib = compound: CN1CCN(CCOc2cc(OC3CCOCC3)c3c(Nc4c(Cl)ccc5c4OCO5)ncnc3c2)CC1 [saracatinib]
# Summary of the method: as §1
# sotrastaurin = compound: CN1CCN(c2nc(C3=C(c4c[nH]c5ccccc45)C(=O)NC3=O)c3ccccc3n2)CC1 [sotrastaurin]
# Summary of the method: as §1
# alvocidib = compound: CN1CC[C@H](c2c(O)cc(O)c3c(=O)cc(-c4ccccc4Cl)oc23)[C@H](O)C1 [alvocidib]
# Summary of the method: as §1
# Tubastatin A = compound: CN1CCc2c(c3ccccc3n2Cc2ccc(C(=O)NO)cc2)C1 [Tubastatin A]
# Summary of the method: as §1
# [8] = compound: CNC(=O)C1=CC=CC=C1NC2=NC(=NC=C2Cl)NC3=C(C=C(C=C3)N4CCOCC4)OC
# Summary of the method: as §1
# defactinib = compound: CNC(=O)c1ccc(Nc2ncc(C(F)(F)F)c(NCc3nccnc3N(C)S(C)(=O)=O)n2)cc1 [defactinib]
# Summary of the method: as §1
# rucaparib = compound: CNCc1ccc(-c2[nH]c3cc(F)cc4c3c2CCNC4=O)cc1 [rucaparib]
# Summary of the method: as §1
# [9] = compound: CNc1nc(-c2ccc3c(N)n[nH]c3c2)cc(N2C[C@@H](C(=O)NC3CCCCC3)CC[C@H]2C)n1
# Summary of the method: as §1
# encorafenib = compound: COC(=O)N[C@@H](C)CNc1nccc(-c2cn(C(C)C)nc2-c2cc(Cl)cc(NS(C)(=O)=O)c2F)n1 [encorafenib]
# Summary of the method: as §1
# [10] = compound: COC(=O)[C@H](CCSC)NC(=O)C1=C(C=C(C=C1)NC[C@H](CS)N)C2=CC=CC=C2
# Summary of the method: as §1
# Chain of UniProt Q86YM7 (Q86YM7 whole entry, looked up): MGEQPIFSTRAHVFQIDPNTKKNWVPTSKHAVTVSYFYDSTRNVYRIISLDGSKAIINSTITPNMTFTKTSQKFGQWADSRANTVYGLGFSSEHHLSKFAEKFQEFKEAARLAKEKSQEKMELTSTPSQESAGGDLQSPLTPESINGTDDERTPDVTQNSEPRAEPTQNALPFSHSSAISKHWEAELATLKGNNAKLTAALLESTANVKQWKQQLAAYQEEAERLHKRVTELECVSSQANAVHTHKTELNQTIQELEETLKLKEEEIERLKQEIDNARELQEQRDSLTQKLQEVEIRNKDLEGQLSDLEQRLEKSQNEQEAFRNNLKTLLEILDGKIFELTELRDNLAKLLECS
# Chain of UniProt P31150 (P31150 whole entry, looked up): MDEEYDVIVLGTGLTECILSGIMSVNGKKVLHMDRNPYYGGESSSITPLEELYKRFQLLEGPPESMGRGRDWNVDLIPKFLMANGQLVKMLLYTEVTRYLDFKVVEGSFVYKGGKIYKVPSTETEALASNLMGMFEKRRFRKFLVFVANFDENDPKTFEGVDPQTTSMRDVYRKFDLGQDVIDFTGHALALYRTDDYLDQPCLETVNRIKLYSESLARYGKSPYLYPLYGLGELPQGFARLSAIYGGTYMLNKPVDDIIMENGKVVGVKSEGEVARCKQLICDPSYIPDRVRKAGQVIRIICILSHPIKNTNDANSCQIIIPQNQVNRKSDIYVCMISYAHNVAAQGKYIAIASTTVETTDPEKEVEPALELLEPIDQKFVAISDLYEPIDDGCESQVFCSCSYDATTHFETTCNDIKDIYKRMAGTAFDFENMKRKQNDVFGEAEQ
# Chain of UniProt P30519 (P30519 whole entry, looked up): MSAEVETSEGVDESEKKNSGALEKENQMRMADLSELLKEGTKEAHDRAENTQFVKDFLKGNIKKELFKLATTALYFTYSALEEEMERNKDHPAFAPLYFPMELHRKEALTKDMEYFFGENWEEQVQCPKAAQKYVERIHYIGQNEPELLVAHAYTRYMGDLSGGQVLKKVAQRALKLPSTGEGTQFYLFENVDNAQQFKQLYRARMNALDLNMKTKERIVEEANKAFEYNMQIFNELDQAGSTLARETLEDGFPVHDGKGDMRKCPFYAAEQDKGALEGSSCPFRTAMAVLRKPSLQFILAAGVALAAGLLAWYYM
# Chain of UniProt O00165 (O00165 whole entry, looked up): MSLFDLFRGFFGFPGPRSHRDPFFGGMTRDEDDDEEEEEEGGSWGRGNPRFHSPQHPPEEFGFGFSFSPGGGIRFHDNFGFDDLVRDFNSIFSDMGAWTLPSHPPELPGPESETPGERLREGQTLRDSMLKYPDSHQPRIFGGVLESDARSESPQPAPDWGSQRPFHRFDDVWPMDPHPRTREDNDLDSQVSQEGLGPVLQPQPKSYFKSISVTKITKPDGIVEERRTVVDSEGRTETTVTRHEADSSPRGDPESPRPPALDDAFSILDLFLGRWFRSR
# Chain of UniProt Q8NCW6 (Q8NCW6 whole entry, looked up): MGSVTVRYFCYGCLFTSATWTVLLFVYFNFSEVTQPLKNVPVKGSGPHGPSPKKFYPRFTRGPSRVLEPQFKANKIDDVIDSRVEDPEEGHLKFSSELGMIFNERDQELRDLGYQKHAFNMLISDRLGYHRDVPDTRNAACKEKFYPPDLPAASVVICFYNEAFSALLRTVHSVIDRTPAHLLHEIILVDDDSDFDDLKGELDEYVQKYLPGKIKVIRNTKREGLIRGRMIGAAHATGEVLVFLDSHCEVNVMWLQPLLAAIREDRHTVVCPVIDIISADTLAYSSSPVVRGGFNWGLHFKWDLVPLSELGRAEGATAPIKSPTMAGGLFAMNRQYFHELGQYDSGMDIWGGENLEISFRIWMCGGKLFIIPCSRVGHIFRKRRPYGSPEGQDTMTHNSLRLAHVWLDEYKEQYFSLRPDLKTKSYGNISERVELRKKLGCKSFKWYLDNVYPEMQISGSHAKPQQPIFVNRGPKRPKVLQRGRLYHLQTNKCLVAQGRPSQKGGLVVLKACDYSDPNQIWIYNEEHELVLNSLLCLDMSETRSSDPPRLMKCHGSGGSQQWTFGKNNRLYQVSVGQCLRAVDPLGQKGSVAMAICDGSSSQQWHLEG
# Chain of UniProt Q9H6D7 (Q9H6D7 whole entry, looked up): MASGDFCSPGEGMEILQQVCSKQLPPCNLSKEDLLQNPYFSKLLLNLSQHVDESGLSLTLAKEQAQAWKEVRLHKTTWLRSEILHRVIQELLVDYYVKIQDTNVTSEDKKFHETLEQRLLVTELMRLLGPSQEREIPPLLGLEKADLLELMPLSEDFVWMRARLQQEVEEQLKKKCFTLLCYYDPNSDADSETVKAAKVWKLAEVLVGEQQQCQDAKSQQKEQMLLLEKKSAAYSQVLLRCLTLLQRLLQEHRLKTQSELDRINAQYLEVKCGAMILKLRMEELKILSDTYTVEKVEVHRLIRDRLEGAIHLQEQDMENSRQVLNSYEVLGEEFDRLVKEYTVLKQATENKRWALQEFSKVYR
# Chain of UniProt Q658Y4 (Q658Y4 whole entry, looked up): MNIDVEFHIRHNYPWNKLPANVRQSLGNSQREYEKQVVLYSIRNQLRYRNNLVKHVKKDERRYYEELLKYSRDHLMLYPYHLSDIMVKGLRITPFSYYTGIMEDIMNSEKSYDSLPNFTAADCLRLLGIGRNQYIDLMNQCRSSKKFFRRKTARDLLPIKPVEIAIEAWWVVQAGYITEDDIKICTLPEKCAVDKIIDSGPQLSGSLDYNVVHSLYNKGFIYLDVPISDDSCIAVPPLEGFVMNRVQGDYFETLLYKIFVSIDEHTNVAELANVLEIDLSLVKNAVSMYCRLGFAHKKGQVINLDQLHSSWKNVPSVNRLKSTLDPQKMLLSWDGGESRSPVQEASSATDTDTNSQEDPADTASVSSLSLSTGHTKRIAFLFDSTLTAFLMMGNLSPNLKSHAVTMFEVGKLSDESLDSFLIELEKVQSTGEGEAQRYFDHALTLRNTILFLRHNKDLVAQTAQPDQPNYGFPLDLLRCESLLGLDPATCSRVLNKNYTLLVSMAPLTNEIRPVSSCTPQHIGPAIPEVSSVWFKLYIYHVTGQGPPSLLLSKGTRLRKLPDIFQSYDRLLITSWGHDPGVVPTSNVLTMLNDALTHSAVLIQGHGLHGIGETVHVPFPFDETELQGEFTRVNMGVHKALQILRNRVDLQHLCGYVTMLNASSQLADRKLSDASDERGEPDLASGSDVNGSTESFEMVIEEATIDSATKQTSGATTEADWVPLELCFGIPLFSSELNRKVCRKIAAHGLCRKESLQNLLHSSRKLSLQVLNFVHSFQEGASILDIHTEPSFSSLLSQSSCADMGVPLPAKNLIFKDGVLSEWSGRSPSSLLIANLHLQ
# Chain of UniProt P36969 (P36969 whole entry, looked up): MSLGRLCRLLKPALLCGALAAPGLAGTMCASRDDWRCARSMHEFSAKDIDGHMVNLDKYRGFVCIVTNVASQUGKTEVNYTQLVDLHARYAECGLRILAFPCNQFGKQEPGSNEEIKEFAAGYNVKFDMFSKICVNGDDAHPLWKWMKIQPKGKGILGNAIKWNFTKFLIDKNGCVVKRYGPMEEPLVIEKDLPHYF
# Chain of UniProt Q8N4A0 (Q8N4A0 whole entry, looked up): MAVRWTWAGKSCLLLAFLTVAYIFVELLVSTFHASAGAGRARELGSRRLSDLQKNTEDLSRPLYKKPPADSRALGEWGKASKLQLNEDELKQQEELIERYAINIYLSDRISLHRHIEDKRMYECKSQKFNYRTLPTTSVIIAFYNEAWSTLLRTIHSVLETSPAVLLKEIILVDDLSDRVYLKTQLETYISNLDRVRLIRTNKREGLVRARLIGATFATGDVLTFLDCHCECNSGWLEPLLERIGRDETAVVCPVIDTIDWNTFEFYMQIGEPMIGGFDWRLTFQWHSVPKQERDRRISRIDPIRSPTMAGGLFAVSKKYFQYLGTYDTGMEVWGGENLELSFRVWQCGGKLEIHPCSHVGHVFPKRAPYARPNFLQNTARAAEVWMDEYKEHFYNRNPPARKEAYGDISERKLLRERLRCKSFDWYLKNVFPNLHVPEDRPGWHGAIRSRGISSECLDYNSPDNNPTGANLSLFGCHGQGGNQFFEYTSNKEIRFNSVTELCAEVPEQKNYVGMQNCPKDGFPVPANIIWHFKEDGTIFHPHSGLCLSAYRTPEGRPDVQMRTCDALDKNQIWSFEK
# Chain of UniProt Q8IVV7 (Q8IVV7 whole entry, looked up): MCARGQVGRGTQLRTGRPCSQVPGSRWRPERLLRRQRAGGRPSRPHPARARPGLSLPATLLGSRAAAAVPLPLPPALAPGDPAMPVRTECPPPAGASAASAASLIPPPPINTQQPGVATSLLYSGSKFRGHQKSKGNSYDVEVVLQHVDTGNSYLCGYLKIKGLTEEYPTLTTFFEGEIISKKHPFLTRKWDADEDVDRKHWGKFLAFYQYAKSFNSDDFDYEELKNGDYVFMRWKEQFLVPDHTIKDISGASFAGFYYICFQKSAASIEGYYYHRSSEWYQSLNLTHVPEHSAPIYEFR
# Chain of UniProt Q9Y680 (Q9Y680 whole entry, looked up): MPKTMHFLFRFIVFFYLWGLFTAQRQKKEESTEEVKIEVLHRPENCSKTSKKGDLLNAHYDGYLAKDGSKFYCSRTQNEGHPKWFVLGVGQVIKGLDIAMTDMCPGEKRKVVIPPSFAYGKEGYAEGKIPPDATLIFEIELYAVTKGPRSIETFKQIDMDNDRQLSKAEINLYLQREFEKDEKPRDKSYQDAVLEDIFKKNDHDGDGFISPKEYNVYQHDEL
# Chain of UniProt P22087 (P22087 whole entry, looked up): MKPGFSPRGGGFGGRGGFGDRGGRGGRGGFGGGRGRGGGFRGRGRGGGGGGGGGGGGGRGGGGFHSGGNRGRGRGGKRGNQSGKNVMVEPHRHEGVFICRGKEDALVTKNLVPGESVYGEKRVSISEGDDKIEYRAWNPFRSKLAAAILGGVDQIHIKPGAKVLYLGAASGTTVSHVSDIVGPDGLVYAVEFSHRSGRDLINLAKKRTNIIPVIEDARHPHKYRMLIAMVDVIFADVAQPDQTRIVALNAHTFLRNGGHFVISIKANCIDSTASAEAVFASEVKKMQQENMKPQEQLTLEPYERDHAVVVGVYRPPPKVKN
Target,log2 fold change [1],log2 fold change (volasertib),log2 fold change [2],log2 fold change (epoxomicin),log2 fold change [3],log2 fold change [4],log2 fold change [5],log2 fold change (rosiglitazone),log2 fold change [6],log2 fold change [7],log2 fold change (saracatinib),log2 fold change (sotrastaurin),log2 fold change (alvocidib),log2 fold change (Tubastatin A),log2 fold change [8],log2 fold change (defactinib),log2 fold change (rucaparib),log2 fold change [9],log2 fold change (encorafenib),log2 fold change [10]
FAM91A1 (UniProt Q658Y4),0.062,0.221,-0.007,-0.675 (active),-0.08,-0.015,-0.003,0.037,0.001,0.233 (active),0.055,-0.049,-0.037,0.005,0.059,0,-0.015,0.002,0.05,-0.025
HAUS4 (UniProt Q9H6D7),-0.138,-0.027,0.123,-0.391,-0.04,0.032,-0.072,0.027,0.246,0.049,0.466,-0.194,0.035,0.044,0.195,0.019,0.337,0.044,0.194,-0.03
IFI30 (UniProt P13284),-0.443 (active),-0.436 (active),0.038,-0.014,-0.096,-0.098,-0.021,-0.061,-0.06,-0.448 (active),0.224,0.063,-0.003,-0.028,-0.02,-0.048,0.006,0.144,0.009,0.042
FKBP7 (UniProt Q9Y680),0.035,0.021,0.015,-0.04,0.003,0.026,-0.042,-0.054,-0.001,0.191,0.073,0.056,0,-0.026,0.008,-0.032,0.01,0.031,0.044,0.036
GDI1 (UniProt P31150),0.018,0.113,0.025,0.022,-0.031,-0.068,-0.015,0.027,-0.082,0.008,0.017,0.012,-0.067,-0.025,0.012,-0.046,-0.042,-0.015,0.006,0.009
GID4 (UniProt Q8IVV7),0.082,0.037,0.044,-0.019,0.08,0.116,-0.21,0.003,-0.093,-0.006,0.04,-0.091,-0.006,0.015,-0.038,0.032,0.032,-0.079,-0.072,0.139
HMOX2 (UniProt P30519),-0.015,-0.251 (active),0.074,0.009,-0.054,-0.069,0.008,0.012,0.011,0.054,-0.071,-0.04,-0.06,0.004,0.03,-0.049,0.036,0.15,0.081,-0.038
GCDH (UniProt Q92947),-0.029,0.039,-0.003,0.024,-0.021,-0.051,0.008,0.013,-0.048,0.072,0.035,0.07,0,0.004,-0.054,-0.012,0.045,0.009,-0.047,0.008
HOMER1 (UniProt Q86YM7),-0.018,0.024,-0.099,0.006,0.017,-0.025,0.018,-0.011,-0.018,0.033,0.032,0.045,-0.047,-0.084,0.021,0.015,0.021,0.007,0.04,-0.047
H2AFX (UniProt P16104),0.002,0.214,-0.096,-0.237,-0.01,0.279,-0.213,-0.101,0.501,0.082,-0.123,0.081,0.249,0.025,-0.003,0.53,0.347,0.089,-0.013,0.233
HAX1 (UniProt O00165),-0.087,-0.393 (active),-0.011,-0.018,-0.031,0.084,0.05,0.023,0.012,-0.584 (active),-0.067,-0.106,-0.015,0.015,-0.14,-0.008,0.082,0.051,0.045,-0.013
FBL (UniProt P22087),0.283,0.151,-0.034,-0.396,-0.106,0.184,-0.143,-0.144,0.359,0.34,0.11,-0.016,0.262,-0.022,-0.012,0.375,0.511,0.002,0.096,0.023
GPX4 (UniProt P36969),0.019,0.016,0.012,0.021,0.001,-0.025,0.009,-0.012,-0.061,0.067,0.043,0.004,-0.035,-0.371 (active),-0.02,-0.009,0.002,-0.037,-0.009,-0.013
GALNT11 (UniProt Q8NCW6),0.057,-0.223 (active),0.014,-0.002,-0.038,0.015,-0.079,0.176,0.013,-0.009,-0.025,-0.024,0,0.028,0.033,-0.187,-0.047,0.01,-0.064,-0.055
GALNT4 (UniProt Q8N4A0),-0.062,-0.334 (active),-0.032,-0.041,-0.032,-0.031,0.007,0.051,-0.007,-0.367 (active),-0.088,-0.029,-0.033,0.046,-0.063,0.016,-0.079,-0.138,0.04,-0.013
GOLGB1 isoform 2 (UniProt Q14789),0.009,-0.17,-0.052,-0.185,0.082,0.05,-0.061,0.004,0.148,-0.009,-0.056,-0.121,0.124,0.029,0.048,0,0.02,-0.001,-0.04,0.003
